“And” between values parts separate entries of the source, which are not always exact repeats. Equal values may be shown once. Records with an inconclusive call do not appear. The source made the active and inactive calls. Unless noted, calls come from the whole dose curve; as a rule, active = well fitted curve in the direction sought with a large enough effect; inconclusive = small, poorly fitted or top-dose-only effect, or another doubt; inactive = no such curve, though single readings can be large; an effect the other way counts as inactive or inconclusive.
Assays:
[1] = target: Mitogen-activated protein kinase 10 (Mus musculus) (UniProt Q61831); experiment: JNK3 AlphaScreen Assay (AID 530; active = well fitted curve in either direction with a large enough effect, not every such curve was filed as active;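 note: kinase came from lysate of stimulated human HepG2 cells; signal reports phosphorylation of biotinylated GST-cJun 1-79 at Ser73 with 10 µM ATP; % is set by controls: 0 for no effect and ±100 for the full control effect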)
In short: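 JNK3 came from HepG2 lysates pre-activated with IL-1beta and TNF-alpha and phosphorylated biotinylated GST-cJun (1-79) at 10 uM ATP, pH 7.6, room temperature. Compounds were titrated. AlphaScreen signal used anti-phospho-cJun (Ser73) antibody.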

[2] = Cell Viability - NIH 3T3 (AID 541); conditions: NIH 3T3 cell viability, qHTS; activity change, negative = cytotoxicity: at 92.2 µM (top of the series);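 note: cells exposed to compound for 40 hours; plate controls were DMSO alone for no effect and tamoxifen positive control for full effect; nearly all actives have a fitted effect of over 25% in size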
In short: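 NIH 3T3 mouse embryo fibroblasts (1000 cells/well) were plated in complete medium and treated with compound for 40 hr at 37 °C. Viability was read as intracellular ATP by CellTiter-Glo luminescence; AC50 values came from Hill-equation fits of concentration-response data.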

[3] = Cell Viability - Mesenchymal (AID 546);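 note: cells exposed to compound for 40 hours before reading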
In short: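 Normal human renal glomerulus-derived kidney mesenchymal cells, 1000 per well in complete medium, were treated with compounds for 40 hr at 37 °C. Viability was read as intracellular ATP by CellTiter-Glo luminescence; AC50 values came from Hill-equation fits of qHTS concentration-response data.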

[4] = Cellular Toxicity (caspase-3) MRC-5 (AID 659);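 note: 0% = DMSO basal and 100% = 10 µM staurosporine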
In short: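 Luminescence from caspase-cleaved aminoluciferin substrate (Caspase-Glo 3/7, 1 hr RT) reports caspase 3/7 activity in MRC-5 lung fibroblasts after 16 hr compound exposure. Normalized to DMSO basal and 10 uM staurosporine as 100%; AC50 from Hill fits.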

[5] = Cellular Toxicity (caspase-3) Hek293 (AID 664); conditions: HEK293 caspase-3 activation, DMSO = 0%, 100 µM tamoxifen = 100%; at 92.2 µM (top of the series);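 note: cells exposed to compound for 16 h at 37 °C before readout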
In short: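 HEK293 cells were exposed to compounds in complete medium for 16 hr at 37 °C, then caspase-3/7 activity was read by Caspase-Glo 3/7 luminescence after 20 min at room temperature. Data normalized to DMSO and 100 uM tamoxifen; AC50 from Hill fits.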

[6] = target: Cytochrome P450 3A4 (Homo sapiens) (UniProt P08684); experiment: qHTS Assay for Inhibitors and Substrates of Cytochrome P450 3A4 (AID 884); note: nearly all actives have a fitted effect of over 50% in size; note: potency is the fitted concentration of half-maximal effect
Sequence of Cytochrome P450 3A4 (Homo sapiens) (P08684 whole entry, looked up): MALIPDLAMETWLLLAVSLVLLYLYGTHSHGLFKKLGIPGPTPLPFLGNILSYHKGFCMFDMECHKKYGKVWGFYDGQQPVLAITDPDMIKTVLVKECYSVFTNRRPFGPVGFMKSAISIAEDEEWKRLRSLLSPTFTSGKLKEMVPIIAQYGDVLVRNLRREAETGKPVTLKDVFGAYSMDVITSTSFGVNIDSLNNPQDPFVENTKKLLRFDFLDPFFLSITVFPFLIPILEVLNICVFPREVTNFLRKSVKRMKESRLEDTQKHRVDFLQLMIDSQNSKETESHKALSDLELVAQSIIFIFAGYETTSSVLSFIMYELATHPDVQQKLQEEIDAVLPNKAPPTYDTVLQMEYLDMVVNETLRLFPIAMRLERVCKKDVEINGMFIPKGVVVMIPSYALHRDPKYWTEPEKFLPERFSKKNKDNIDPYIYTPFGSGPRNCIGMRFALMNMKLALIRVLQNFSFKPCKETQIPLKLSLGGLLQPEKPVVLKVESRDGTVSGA
In short: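 20 nM human CYP3A4 with 25 uM Luciferin-PPXE (at KM) in 200 mM KPO4, preincubated 10 min with compound; NADPH regeneration started a 60 min RT reaction. Luciferin detected by luminescence, normalized to 57 uM ketoconazole as full inhibition.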

[7] = MultiTox-Fluor Cytotoxicity Assay - LYMP1-002 - Live Cells (AID 955); note: % is set by controls: 0 for no effect and ±100 for the full control effect
In short: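 Human lymphoblastoid LYMP1-002 cells, 2500/well in complete medium, rested 5 hr at 37 C, then exposed to compounds for 16 hr at 37 C. Live-cell protease cleavage of GF-AFC read by fluorescence (Ex/Em 405/510) after 60 min at room temperature; AC50 from Hill fits.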

[8] = MultiTox-Fluor Cytotoxicity Assay - LYMP1-002 - Dead Cells (AID 960);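 note: 0% = DMSO and 100% = tetraoctylammonium bromide; nearly all actives have a fitted effect of over 60% in size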
In short: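 Human lymphoblastoid cells (LYMP1-002), 2500/well in complete medium, were exposed to compounds for 16 hr at 37 C. Dead-cell protease activity was read as bis-AAF-R110 fluorescence (Ex/Em 485/520), normalized to DMSO and 15 uM tetraoctylammonium bromide; AC50 from Hill fits.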

[9] = Cell Viability - LYMP2-003 (AID 965);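 note: cells exposed to compounds for 24 h before reading; 0% = DMSO only and full effect = 92 µM tetraoctylammonium bromide; nearly all actives have a fitted effect of over 50% in size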
In short: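 Acute cytotoxicity is scored as a concentration-dependent drop in intracellular ATP, measured by luciferase luminescence in human lymphoblastoid cells treated for 24 hours at 37 C. AC50 values derive from Hill-equation modelling.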

[10] = Cell Viability - LYMP2-021 (AID 974);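 note: compound exposure lasts 24 hours at 37 °C; % is set by controls: 0 for no effect and ±100 for the full control effect; nearly all actives have a fitted effect of over 55% in size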
In short: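 Human lymphoblastoid cells (2500/well) were preincubated 5 hr at 37 C, then exposed to compounds for 24 hr at 37 C in complete medium. Intracellular ATP was read by CellTiter-Glo luminescence; AC50 came from Hill-equation fits of concentration-response data.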

[11] = Cell Viability - LYMP2-016 (AID 984); note: % is set by controls: 0 for no effect and ±100 for the full control effect; nearly all actives have a fitted effect of over 55% in size
In short: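 Acute toxicity in a Coriell human lymphoblastoid line is scored as loss of intracellular ATP over 24 h of treatment in complete medium. CellTiter-Glo signal is fitted across concentrations with the Hill equation to give AC50.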

[12] = Cell Viability - LYMP1-002 - Assay at 24 hr (AID 993); note: % is set by controls: 0 for no effect and ±100 for the full control effect
In short: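 Human lymphoblastoid LYMP1-002 cells, 2500/well in complete medium, were treated with compounds for 24 h at 37 C; intracellular ATP was read by CellTiter-Glo luminescence. AC50 values came from Hill-equation fits of qHTS concentration-response data.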

[13] = qHTS assay for small molecule disruptors of the mitochondrial membrane potential - 5 hr assay (AID 651755; calls by dose curve; note: nearly all actives have a fitted effect of over 40% in size; note: potency is the fitted concentration of half-maximal effect)
In short: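 HepG2 cells, attached overnight at 37C, were exposed to compound or DMSO for 5 hr at 37C, 5% CO2. Mito-MPS dye was then added for 30 min, and fluorescence read at 490/535 nm (monomers) and 540/590 nm (aggregates).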

[14] = target: Tumor necrosis factor (Homo sapiens) (UniProt P01375); experiment: qHTS assay to identify small molecules that stimulate Tumor Necrosis Factor-alpha (TNF-alpha) secretion (AID 651757; active = well fitted curve in the direction sought with a large enough effect in the signal ratio; the % refers to the signal ratio; note: 0% is about no effect)
Sequence of Tumor necrosis factor (Homo sapiens) (P01375 whole entry, looked up): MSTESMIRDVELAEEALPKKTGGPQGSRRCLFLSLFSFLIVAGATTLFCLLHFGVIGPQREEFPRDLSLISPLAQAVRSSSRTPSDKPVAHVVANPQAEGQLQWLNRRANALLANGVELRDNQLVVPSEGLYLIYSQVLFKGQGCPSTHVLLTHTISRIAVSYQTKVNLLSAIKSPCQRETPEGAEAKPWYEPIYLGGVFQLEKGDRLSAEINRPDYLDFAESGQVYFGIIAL
In short: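 THP-1 cells were exposed to compounds for 17 hrs at 37 C, after which secreted TNF-alpha was measured by homogeneous HTRF (TR-FRET) using cryptate- and XL665-labeled anti-TNF-alpha antibodies, read after 3 hr at room temperature.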

[15] = target: Nuclear receptor ROR-gamma (Homo sapiens) (UniProt P51449); experiment: qHTS assay for small molecule antagonists of the retinoid-related orphan receptor gamma (ROR-gamma) signaling pathway (AID 651802); note: % is set by controls: 0 for no effect and ±100 for the full control effect; nearly all actives have a fitted effect of over 60% in size
Sequence of Nuclear receptor ROR-gamma (Homo sapiens) (P51449 whole entry, looked up): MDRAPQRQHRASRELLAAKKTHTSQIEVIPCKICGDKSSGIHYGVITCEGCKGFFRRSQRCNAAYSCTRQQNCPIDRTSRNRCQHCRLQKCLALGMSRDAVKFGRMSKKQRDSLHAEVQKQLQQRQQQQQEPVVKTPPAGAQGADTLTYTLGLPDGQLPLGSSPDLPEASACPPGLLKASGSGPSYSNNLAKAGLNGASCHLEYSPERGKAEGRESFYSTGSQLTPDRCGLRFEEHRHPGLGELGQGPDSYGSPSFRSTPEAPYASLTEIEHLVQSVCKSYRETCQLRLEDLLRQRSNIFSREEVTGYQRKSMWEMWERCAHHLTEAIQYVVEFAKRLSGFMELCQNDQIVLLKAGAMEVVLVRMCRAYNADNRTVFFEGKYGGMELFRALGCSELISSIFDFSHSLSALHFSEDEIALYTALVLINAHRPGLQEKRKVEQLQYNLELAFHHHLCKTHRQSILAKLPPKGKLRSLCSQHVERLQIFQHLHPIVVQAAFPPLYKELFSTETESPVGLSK
In short: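 CHO cells carrying TET-inducible ROR-gamma and an ROR response element–luciferase reporter were exposed to compound, then induced with doxycycline. After 16hr at 37C, luminescence was read; lower signal indicates antagonism.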

[16] = qHTS assay for small molecule agonists of the antioxidant response element (ARE) signaling pathway measured by Nrf2-dependant transcriptional activity - cell viability counter screen (AID 720653; active = well fitted curve in the direction sought with a large enough effect in the repeat runs; an effect the other way counts as inactive or inconclusive; note: % is set by controls: 0 for no effect and ±100 for the full control effect); conditions: ARE-bla HepG2 viability, CellTiter-Glo ATP luminescence, 16 h; stronger effect = lower value
In short: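 ARE-bla HepG2 cells (2,000/well) rested 5 hrs at 37C/5% CO2, then exposed to compounds in DMSO for 16 hrs. Viability was read in the same wells as intracellular ATP by luminescence, 30 min at room temperature after reagent addition.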

[17] = target: Nuclear receptor subfamily 1 group I member 2 (Rattus norvegicus) (UniProt Q9R1A7); experiment: qHTS assay for small molecule activators of the rat pregnane X receptor (rPXR) signaling pathway (AID 651751; call rule not given here; note: 0% is about no effect); conditions: rPXR reporter cells, luciferase (One-Glo), 24 h
Sequence of Nuclear receptor subfamily 1 group I member 2 (Rattus norvegicus) (Q9R1A7 whole entry, looked up): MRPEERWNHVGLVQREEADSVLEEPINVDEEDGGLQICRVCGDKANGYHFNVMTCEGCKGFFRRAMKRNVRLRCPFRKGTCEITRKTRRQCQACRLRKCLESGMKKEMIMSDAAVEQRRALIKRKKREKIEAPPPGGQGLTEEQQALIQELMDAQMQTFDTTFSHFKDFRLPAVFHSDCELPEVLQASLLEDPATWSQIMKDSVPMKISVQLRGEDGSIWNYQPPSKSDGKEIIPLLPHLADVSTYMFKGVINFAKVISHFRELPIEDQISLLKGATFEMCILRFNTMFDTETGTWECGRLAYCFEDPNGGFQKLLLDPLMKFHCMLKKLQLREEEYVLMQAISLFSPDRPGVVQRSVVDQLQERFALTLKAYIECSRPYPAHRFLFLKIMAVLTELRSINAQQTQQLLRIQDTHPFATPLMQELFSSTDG

[18] = qHTS assay for small molecule activators of the human pregnane X receptor (PXR) signaling pathway (AID 720659; call rule not given here; note: 0% is about no effect)
[19] = Cell Viability - LYMP2-017 (AID 972); note: % is set by controls: 0 for no effect and ±100 for the full control effect; nearly all actives have a fitted effect of over 55% in size
In short: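 Human lymphoblastoid cells (2500/well) were seeded in complete medium, held 5 hr at 37 C, then exposed to compounds for 24 hr at 37 C. Intracellular ATP was read by CellTiter-Glo luminescence after 30 min at room temperature, with AC50 values from Hill-equation fits.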

[20] = target: Vitamin D3 receptor (Homo sapiens) (UniProt P11473); experiment: qHTS assay for small molecule agonists of vitamin D receptor signaling (AID 588543; calls by dose curve;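 note: 0% = DMSO basal and 100% = reference agonist control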)
Sequence of Vitamin D3 receptor (Homo sapiens) (P11473 whole entry, looked up): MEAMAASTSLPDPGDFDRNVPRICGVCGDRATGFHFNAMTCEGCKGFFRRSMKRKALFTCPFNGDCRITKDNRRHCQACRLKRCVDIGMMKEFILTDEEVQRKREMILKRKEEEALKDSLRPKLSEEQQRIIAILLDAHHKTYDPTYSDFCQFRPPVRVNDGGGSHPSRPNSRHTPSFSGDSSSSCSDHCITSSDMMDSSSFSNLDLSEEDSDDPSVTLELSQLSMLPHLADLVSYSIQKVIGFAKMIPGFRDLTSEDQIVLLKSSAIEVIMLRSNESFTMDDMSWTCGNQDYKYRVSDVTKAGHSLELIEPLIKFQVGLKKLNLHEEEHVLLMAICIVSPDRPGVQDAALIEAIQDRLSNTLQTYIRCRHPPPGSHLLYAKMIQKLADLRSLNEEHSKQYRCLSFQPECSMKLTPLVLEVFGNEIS
In short: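 qHTS in agonist mode: compound titrations stimulate a VDR-driven β-lactamase reporter in HEK293T cells over 16 h at 37 °C. Response normalized to 50 nM 1α,25-dihydroxyvitamin D3 = 100%, DMSO = 0%; Hill fitting gives EC50 and maximal response.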

CCN(CC)CCO
inactive: Potency [1] | Potency [2] | Potency [3] | outcome [4] | caspase-3 activation [5] 4.32% | Potency [6] | outcome [7] | Potency [8] | Potency [9] | Potency [10] | Potency [11] | Potency [12] | Potency [13] | outcome [14] | Potency [15] | max response [16] -6.79% | max response [17] 0.466% | outcome [18]

Nn1cnnc1
inactive: Potency [1] | Potency [2] | outcome [4] | caspase-3 activation [5] 0.966% | Potency [6] | outcome [7] | Potency [8] | Potency [19] | Potency [10] | Potency [11] | Potency [12] | outcome [20] | Potency [13] | outcome [14] | Potency [15] | max response [17] 2.65% | outcome [18]

ClP(Cl)(Cl)(Cl)Cl
inactive: Potency [1] | Potency [2] | outcome [4] | caspase-3 activation [5] -1.32% | Potency [6] | outcome [7] | Potency [8] | Potency [19] | Potency [10] | Potency [11] | outcome [20] | Potency [13] | outcome [14] | Potency [15] | max response [16] -1.82% | max response [17] 0.805% | outcome [18]

COC(=O)Nc1cccc(OC(=O)Nc2cccc(C)c2)c1
active: Potency [6] 25.1 µM | Potency [13] 42.2 µM
inactive: Potency [1] | Potency [2] | Potency [3] | outcome [4] | caspase-3 activation [5] 0.0585% | outcome [7] | Potency [8] | Potency [9] | Potency [19] | Potency [11] | Potency [12] | outcome [14] | Potency [15] | max response [16] -11.1%

Clc1cccc(Cl)c1
inactive: Potency [1] | Potency [2] | caspase-3 activation [5] 1.04% | Potency [6] | Potency [8] | Potency [9] | Potency [19] | Potency [10] | Potency [11] | outcome [20] | Potency [13] | outcome [14] | Potency [15] | max response [16] -2.71% | max response [17] 1.78% | outcome [18]

Cl/C=C/Cl
inactive: Potency [1] | Potency [2] | outcome [4] | caspase-3 activation [5] -0.612% | Potency [6] | outcome [7] | Potency [8] | Potency [9] | Potency [19] | Potency [10] | Potency [11] | Potency [12] | outcome [20] | outcome [14] | Potency [15] | max response [17] -3.34% | outcome [18]

COC(=O)c1ccccc1N
inactive: Potency [1] | Potency [3] | outcome [4] | caspase-3 activation [5] -1.69% | Potency [6] | outcome [7] | Potency [8] | Potency [9] | Potency [19] | Potency [10] | Potency [11] | Potency [12] | outcome [20] | outcome [14] | Potency [15] | max response [17] -0.835% | outcome [18]

CSSC
inactive: Potency [1] | Potency [2] | Potency [3] | outcome [4] | caspase-3 activation [5] -3.42% | Potency [6] | outcome [7] | Potency [8] | Potency [9] | Potency [19] | Potency [10] | Potency [11] | Potency [12] | outcome [20] | outcome [14] | Potency [15] | max response [16] 1.42% | max response [17] -2.6% | outcome [18]

S=C1NCCN1
inactive: Potency [1] | Potency [2] | caspase-3 activation [5] -0.864% | Potency [6] | outcome [7] | Potency [8] | Potency [9] | Potency [10] | Potency [11] | Potency [12] | outcome [20] | outcome [14] | max response [17] 6.01% and -10.7% | outcome [18]

C=CC#N
inactive: Potency [1] | Potency [3] | caspase-3 activation [5] -0.49% | Potency [6] | Potency [8] | Potency [9] | Potency [19] | Potency [10] | Potency [12] | outcome [20] | Potency [13] | outcome [14] | Potency [15] | max response [16] 7.55% | max response [17] -2.96% | outcome [18]

[N-]=[N+]=[N-]
inactive: Potency [1] | Potency [2] | Potency [3] | caspase-3 activation [5] -2.5% | Potency [6] | outcome [7] | Potency [8] | Potency [9] | Potency [19] | Potency [10] | Potency [11] | Potency [12] | outcome [20] | Potency [13] | outcome [14] | max response [16] -8.07% | max response [17] -8.68% | outcome [18]

Cc1ccc(N=C=O)cc1N=C=O
active: Potency [6] 15.8 µM
inactive: Potency [1] | Potency [2] | Potency [3] | outcome [4] | caspase-3 activation [5] 2% | outcome [7] | Potency [8] | Potency [10] | Potency [12] | outcome [20] | Potency [15] | max response [16] -4.8% and -0.784% | max response [17] 5.64% and 2.33% | outcome [18]

O=C(Cl)c1ccccc1F
inactive: Potency [1] | Potency [2] | Potency [3] | outcome [4] | Potency [6] | outcome [7] | Potency [8] | Potency [9] | Potency [19] | Potency [10] | Potency [11] | Potency [12] | outcome [20] | Potency [13] | outcome [14] | Potency [15] | max response [16] 6.36% | max response [17] 4.78% | outcome [18]

C=C(Cl)CCl
inactive: Potency [1] | Potency [2] | Potency [3] | outcome [4] | caspase-3 activation [5] 0.722% | Potency [6] | outcome [7] | Potency [8] | Potency [9] | Potency [19] | Potency [10] | Potency [11] | Potency [12] | outcome [20] | Potency [13] | outcome [14] | Potency [15] | max response [16] 19% | max response [17] 1.93% | outcome [18]

CCNCC
inactive: Potency [1] | Potency [2] | Potency [3] | outcome [4] | caspase-3 activation [5] 1.2% | Potency [6] | outcome [7] | Potency [8] | Potency [9] | Potency [19] | Potency [11] | outcome [20] | Potency [13] | outcome [14] | Potency [15] | max response [16] 14.5% | max response [17] 0.38% | outcome [18]

CC(=O)CCC(C)=O
inactive: Potency [1] | Potency [2] | Potency [3] | outcome [4] | caspase-3 activation [5] 0.261% | Potency [6] | outcome [7] | Potency [8] | Potency [9] | Potency [19] | Potency [10] | Potency [12] | outcome [20] | Potency [13] | outcome [14] | max response [17] -1.31% | outcome [18]

Source: PubChem BioAssay (NCATS)
